Compound activity (PubChem BioAssay)
Most compounds without a hit are left out; they make up all but 5.1% or so of the library.
CRFR2-BP ag: agonists of human CRF-binding protein/CRF-R2 receptor complex. HEK293 CRF-R2/CRF-BP, calcium dye fluorescence (FLIPR); percent of saturating CRF peptide response. AID 588473. activation, % at 13.2 µM. 350,000 compounds, 0.46% hits;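 active means activation of at least 50%, plus an integration ratio under a set limit after plate pattern correction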
NR3A LBD binder: modulators (binders) of human NR3A ligand-binding domain | NR3A LBD differential scanning fluorimetry, Tm shift; 0% = protein alone, 100% = glycine-bound protein | Tm shift relative to glycine control, % at 25 µM | 340,000 compounds, 2.5% hits;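 active means melting temperature shift of at least 10% of the positive control shift, at one fixed dose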
ANO1 activ: mouse TMEM16A channel activation, primary screen. Q8BHY3. HEK293 TMEM16A/YFP-H148Q/I152L, iodide quench fluorescence; hits give low values. B-score at 10 µM. 340,000 compounds, 0.3% hits;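 active means fluorescence-ratio B-score plate-corrected deviation score at least 3 library SD below zero, with starting fluorescence score within 5 deviations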;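 further: channel opened by trigger with iodide after compound preincubation; score built on the fluorescence ratio of max minus min over baseline; more negative score means more quench and so TMEM16A activation or potentiation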
Target sequence (Q8BHY3 whole entry, looked up): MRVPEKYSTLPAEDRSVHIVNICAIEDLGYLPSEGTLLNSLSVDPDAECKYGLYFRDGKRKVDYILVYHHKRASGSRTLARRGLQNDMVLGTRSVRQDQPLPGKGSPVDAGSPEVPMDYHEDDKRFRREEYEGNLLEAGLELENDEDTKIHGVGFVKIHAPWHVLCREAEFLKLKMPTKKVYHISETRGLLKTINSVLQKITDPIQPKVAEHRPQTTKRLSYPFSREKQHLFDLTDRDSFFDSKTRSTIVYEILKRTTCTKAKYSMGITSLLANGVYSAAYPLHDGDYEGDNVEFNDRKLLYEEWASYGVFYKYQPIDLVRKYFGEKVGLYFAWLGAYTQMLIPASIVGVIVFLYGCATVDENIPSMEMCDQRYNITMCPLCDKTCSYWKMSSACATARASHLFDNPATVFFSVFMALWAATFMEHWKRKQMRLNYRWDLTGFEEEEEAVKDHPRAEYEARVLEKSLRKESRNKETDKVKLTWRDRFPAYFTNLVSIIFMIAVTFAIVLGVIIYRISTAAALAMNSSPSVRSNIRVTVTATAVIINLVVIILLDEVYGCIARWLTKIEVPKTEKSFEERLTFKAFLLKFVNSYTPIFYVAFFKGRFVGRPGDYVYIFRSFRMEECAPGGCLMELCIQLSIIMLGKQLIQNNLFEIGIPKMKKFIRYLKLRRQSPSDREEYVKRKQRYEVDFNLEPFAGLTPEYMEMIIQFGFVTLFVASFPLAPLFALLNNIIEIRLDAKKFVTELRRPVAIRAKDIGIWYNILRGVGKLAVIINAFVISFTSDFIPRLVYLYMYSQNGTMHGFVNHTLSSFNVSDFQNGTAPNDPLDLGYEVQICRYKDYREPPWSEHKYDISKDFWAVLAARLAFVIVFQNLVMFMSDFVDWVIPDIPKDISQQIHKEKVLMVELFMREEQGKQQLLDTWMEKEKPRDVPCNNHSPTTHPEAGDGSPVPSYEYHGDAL
MPTP block: permeability transition pore inhibition; 360,000 compounds, 1.4% hits; isolated mouse mitochondria, Ca2+ swelling absorbance, 30 min; inhibition, % at 10 µM;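 active means inhibition of 50% or more, scaled per plate between neutral and stimulator controls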
CRFR2-BP antag: antagonists of CRF-binding protein/CRF-R2 receptor complex. inhibition, % at 11.8 µM. HEK293 CRF-R2/CRF-BP, CRF-induced calcium fluorescence. 350,000 compounds, 0.59% hits. AID 588475;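 active means inhibition of the ligand-induced calcium signal above about 50% at the single tested concentration, limit read from the data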
TMEM16A inh: inhibitors of mouse TMEM16A calcium-activated chloride channel. Q8BHY3. HEK293 TMEM16A/YFP iodide influx fluorescence, ionomycin. normalized B-score (activity score, 25-100; higher = stronger inhibition) at 10 µM. 310,000 compounds, 1.2% hits. AID 588511;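 active means ratio plate-corrected score three or more library SD toward inhibition, starting fluorescence score within five deviations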;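 further: score derived from kinetic fluorescence span divided by baseline fluorescence per well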
Rh123 counter: mitochondrial membrane potential, counter-screen; shares compounds with MPTP block; isolated mitochondria, Rhodamine 123 fluorescence; inhibition, % at 10 µM; 5,000 compounds, 78% hits; AID 624504; in the data active means inhibition above about 22%
Numbers stand for hits; 0 = inactive; - = no result given.

SMILES | CRFR2-BP ag | NR3A LBD binder | ANO1 activ | MPTP block | CRFR2-BP antag | TMEM16A inh | Rh123 counter
O=c1oc2ccccc2cc1-c1nc2c(s1)CCc1ccccc1-2 | 0 | 0 | 0 | 0 | 0 | 0 | -
CCN(CC(=O)Nc1c(F)cccc1F)C(=O)C1CCCO1 (stereo unspecified) | 0 | - | - | 0 | 0 | - | -
CCOC(=O)C1CCCN(C(=O)Cc2ccc(OC)c(OC)c2)CC1 (stereo unspecified) | - | - | - | 0 | - | - | -
Fc1cccc(NC(=S)NCc2ccccc2Cl)c1 | 0 | 0 | 0 | 85.9 | 0 | 0 | 96.9
Cc1ccc(C(=O)OCCOc2cccc(Cl)c2)cc1S(=O)(=O)N1CCOCC1 | 0 | 0 | 0 | 0 | 0 | 0 | -
CN1CC[C@]2(CCN3CCc4c(oc5ccccc45)[C@@H]3C2)N(C)C1=O | 0 | 0 | 0 | 0 | 0 | 0 | -
Cc1ccc(C)c(NC(=O)CSc2nc3nc(-c4cccs4)cc(C(F)(F)F)c3c(=O)[nH]2)c1 | 0 | 0 | 0 | 77 | 0 | 0 | 61
Cn1c(=O)c2[nH]c(Cc3cccc(O)c3)nc2n(C)c1=O | 0 | 0 | 0 | 0 | 0 | - | -
Cn1ncc(SCc2ccccc2)c(Cl)c1=O | 0 | 0 | 0 | 58 | 0 | 0 | 22
O=C(NCc1ccc(F)cc1)Nc1cccc([N+](=O)[O-])c1 | 0 | 0 | 0 | 62 | 0 | 0 | 94
COc1cc2c(cc1OC)CN(C(=O)CN1CCN(S(=O)(=O)c3ccccc3)CC1)CC2 | 0 | 0 | 0 | 0 | 0 | 0 | -
O=[N+]([O-])c1ccc(O)c(CSc2nnnn2-c2ccccc2)c1 | 0 | 0 | 0 | 78 | 0 | 100 | 93
COc1ccc(N2CC(C(=O)Nc3nnc(SCC(=O)N4CCOCC4)s3)CC2=O)cc1 (stereo unspecified) | 0 | 0 | 0 | 0 | 0 | 0 | -
Cc1ccc(NC(=S)Nc2ccc(OC(F)F)c(Cl)c2)cc1F | 0 | 32.0 | 0 | 98.4 | 0 | 0 | 87.1
Fc1cccc(NC(=S)NNc2c3ccccc3nc3ccccc23)c1 | 0 | 0 | 0 | 92 | 0 | - | 46
C/C(=N\NS(=O)(=O)c1ccccc1)c1cc(Cl)cc(Cl)c1O | 0 | 0 | 0 | 62 | 0 | 100 | 75
Cc1cc(NC(=S)Nc2cccnc2)ccc1Br | 0 | 0 | 0 | 88.5 | 0 | 0 | 71.6
O=c1oc2ccccc2c(NCc2ccc(Cl)cc2)c1[N+](=O)[O-] | 0 | 0 | 0 | 54 | 0 | 0 | 73
Fc1ccc(Nc2nc(NCc3cccs3)nc3ccsc23)cc1 | - | - | - | 0 | - | - | -
CCC(=O)N1CCc2cc(Br)cc(S(=O)(=O)N3CCCCC3CC)c21 (stereo unspecified) | 0 | 0 | 0 | 0 | 0 | 0 | -
CC1(C)CC(=O)C(C=Nc2ccc(O)c(N=CC3=C(O)CC(C)(C)CC3=O)c2)=C(O)C1 | 0 | 0 | 0 | 0 | 0 | 0 | -
Cc1ccc(OCCOCCn2cnc3ccccc3c2=O)cc1C | - | - | - | - | - | 0 | -
COC(=O)c1ccc2nc(Nc3nc4c(F)cc(F)cc4s3)sc2c1 | 0 | 22 | 0 | 101 | 0 | 0 | 64
CCN(CC)S(=O)(=O)c1ccc(Cl)c(C(=O)Nc2ccc(Cl)cc2[N+](=O)[O-])c1 | 0 | 0 | 0 | 91 | 0 | 0 | 92
COC(=O)Cn1c(CN(C)Cc2ccccc2)nc2c1c(=O)n(C)c(=O)n2C | 0 | 0 | 0 | 0 | 0 | 0 | -
CCOc1cc(N(CC)CC)ccc1/C=C(/C#N)c1nc2ccccc2[nH]1 | 97 | 0 | 0 | 82 | 0 | 0 | 54
Cn1c(=O)n(C)c2cc(NC(=O)COc3ccc(F)cc3)ccc21 | 0 | 0 | 0 | 0 | 0 | 0 | -
CCOC(=O)C1(C)CCN1C(=O)c1cc(-c2ccc(Cl)cc2)oc1C (stereo unspecified) | - | - | - | 0 | - | - | -
O=C(COc1ccccc1)NNc1nc2c(F)cccc2s1 | 0 | 0 | 0 | 0 | 0 | 0 | -
S=C(NCc1cccs1)Nc1cc(Cl)cc(Cl)c1 | 0 | 12 | 0 | 90 | 0 | 0 | 78
